What all share (experiment): DAPPL (digital affinity profiling via proximity ligation, sequencing); 10 mM Tris-HCl pH 7.5, 50 mM NaCl, 1 mM DTT, 4% glycerol, room temperature, 30 min; GST-TFs on glutathione beads, 16-mer random dsDNA library, 0.1% formaldehyde crosslink after washing; high values mean tight binding
Holding throughout (conditions): protein: recombinant; tags: N-terminal GST; dsDNA, one strand shown

One assay concerns the target T1, ERF (Homo sapiens, UniProt P50548 1-548).
T1 sequence: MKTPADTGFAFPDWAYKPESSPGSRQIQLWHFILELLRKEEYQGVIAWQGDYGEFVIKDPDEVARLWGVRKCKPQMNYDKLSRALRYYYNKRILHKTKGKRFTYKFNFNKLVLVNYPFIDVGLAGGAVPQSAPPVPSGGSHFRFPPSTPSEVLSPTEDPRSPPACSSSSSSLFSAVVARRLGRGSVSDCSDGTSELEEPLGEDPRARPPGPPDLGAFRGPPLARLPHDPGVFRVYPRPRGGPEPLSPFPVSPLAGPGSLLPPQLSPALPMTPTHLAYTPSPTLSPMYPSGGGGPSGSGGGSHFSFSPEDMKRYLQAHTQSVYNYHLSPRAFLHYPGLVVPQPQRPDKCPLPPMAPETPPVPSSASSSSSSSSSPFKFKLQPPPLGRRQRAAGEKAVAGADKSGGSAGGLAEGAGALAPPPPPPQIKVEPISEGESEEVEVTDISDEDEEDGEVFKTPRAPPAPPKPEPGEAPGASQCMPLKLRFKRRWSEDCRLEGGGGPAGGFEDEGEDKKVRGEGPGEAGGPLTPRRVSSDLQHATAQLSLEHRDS
The method in brief: (§1)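 Human transcription factors carrying a GST fusion were produced in yeast, bound to glutathione beads, tagged with DNA barcodes and pooled together with a tag-only sample. Each pool was held with 200 nmole of a random double-stranded 16-mer DNA library in Tris/NaCl/DTT/glycerol buffer for 30 min at room temperature, then washed, crosslinked in 0.1% formaldehyde, proximity-ligated with BsaI/T4 ligase (1 h, 37 °C), PCR-amplified and sequenced on an Illumina NextSeq500. Binding signal is the read frequency of each hexamer for a given factor divided by its frequency in the tag-only sample.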

The target in the next assay is T2, ETV3L (Homo sapiens, UniProt Q6ZN32 1-361).
T2 sequence: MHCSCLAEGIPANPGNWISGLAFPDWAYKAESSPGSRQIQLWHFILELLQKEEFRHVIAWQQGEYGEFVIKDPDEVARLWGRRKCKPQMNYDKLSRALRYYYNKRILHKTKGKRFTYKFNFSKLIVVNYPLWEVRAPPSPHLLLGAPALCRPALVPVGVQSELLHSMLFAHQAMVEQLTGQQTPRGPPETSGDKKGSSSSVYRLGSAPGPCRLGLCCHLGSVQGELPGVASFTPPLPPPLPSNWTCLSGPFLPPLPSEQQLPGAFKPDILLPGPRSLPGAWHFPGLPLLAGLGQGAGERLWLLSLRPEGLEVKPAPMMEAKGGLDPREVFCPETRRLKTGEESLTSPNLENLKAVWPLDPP
The method in brief:
as §1

The target in another assay is T3, ETS2 (Homo sapiens, UniProt P15036 1-469).
T3 sequence: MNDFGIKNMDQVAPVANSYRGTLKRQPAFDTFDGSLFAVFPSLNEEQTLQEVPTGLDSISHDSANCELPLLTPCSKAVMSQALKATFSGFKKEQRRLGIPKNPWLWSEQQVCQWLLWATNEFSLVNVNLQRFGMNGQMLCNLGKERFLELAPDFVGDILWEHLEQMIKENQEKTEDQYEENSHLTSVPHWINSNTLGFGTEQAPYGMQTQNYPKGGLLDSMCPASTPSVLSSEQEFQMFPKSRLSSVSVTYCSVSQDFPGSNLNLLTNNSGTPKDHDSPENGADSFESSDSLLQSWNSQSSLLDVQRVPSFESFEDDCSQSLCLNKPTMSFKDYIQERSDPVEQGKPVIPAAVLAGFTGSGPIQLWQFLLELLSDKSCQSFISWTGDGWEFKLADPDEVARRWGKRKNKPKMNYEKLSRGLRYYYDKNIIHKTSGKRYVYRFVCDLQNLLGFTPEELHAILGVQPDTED
The method in brief:
as §1

A further assay concerns the target T4, SPDEF (Homo sapiens, UniProt O95238 1-335).
T4 sequence: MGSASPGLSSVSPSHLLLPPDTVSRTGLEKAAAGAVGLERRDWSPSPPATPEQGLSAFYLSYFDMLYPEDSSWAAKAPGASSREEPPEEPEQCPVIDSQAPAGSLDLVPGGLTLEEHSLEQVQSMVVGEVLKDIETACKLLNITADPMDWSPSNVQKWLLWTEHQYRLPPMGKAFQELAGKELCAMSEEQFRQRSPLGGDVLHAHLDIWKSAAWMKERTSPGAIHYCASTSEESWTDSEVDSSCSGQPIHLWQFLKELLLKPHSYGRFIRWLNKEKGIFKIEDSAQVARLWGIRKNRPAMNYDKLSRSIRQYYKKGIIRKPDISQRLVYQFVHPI
The method in brief:
as §1

The target in another assay is T5, ETV7 (Homo sapiens, UniProt Q9Y603 1-341).
T5 sequence: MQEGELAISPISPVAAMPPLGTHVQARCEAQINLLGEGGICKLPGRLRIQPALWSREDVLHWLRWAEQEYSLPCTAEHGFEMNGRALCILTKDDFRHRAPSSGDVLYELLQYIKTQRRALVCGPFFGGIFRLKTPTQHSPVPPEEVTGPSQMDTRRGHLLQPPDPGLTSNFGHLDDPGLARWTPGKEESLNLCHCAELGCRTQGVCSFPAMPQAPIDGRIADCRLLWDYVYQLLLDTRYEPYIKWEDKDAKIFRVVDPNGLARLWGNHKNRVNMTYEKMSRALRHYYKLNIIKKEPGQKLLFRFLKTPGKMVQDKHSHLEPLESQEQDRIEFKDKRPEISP
The method in brief: as §1

The target of another assay is T6, ELF5 (Homo sapiens, UniProt Q9UKW6-2 1-255).
T6 sequence: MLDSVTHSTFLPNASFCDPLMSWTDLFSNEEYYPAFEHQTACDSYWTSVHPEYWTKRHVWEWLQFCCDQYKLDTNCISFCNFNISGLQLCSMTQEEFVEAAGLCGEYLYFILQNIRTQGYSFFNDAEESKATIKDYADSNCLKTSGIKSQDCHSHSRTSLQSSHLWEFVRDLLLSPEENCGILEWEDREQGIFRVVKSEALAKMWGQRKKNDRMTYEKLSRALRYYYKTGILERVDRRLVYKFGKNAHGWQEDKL
The gist of the method: as §1

The target of another assay is T7, ETV3 (Homo sapiens, UniProt P41162-2 1-143).
T7 sequence: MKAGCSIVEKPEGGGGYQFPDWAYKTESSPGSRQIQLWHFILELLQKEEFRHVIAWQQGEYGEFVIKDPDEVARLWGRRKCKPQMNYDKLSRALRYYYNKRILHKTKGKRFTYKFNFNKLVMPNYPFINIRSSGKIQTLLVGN
The gist of the method:
as §1

The target in the next assay is ETV6 (Homo sapiens, UniProt P41212 1-452). The gist of the method:
as §1

Chain of ETV6 (P41212 whole entry): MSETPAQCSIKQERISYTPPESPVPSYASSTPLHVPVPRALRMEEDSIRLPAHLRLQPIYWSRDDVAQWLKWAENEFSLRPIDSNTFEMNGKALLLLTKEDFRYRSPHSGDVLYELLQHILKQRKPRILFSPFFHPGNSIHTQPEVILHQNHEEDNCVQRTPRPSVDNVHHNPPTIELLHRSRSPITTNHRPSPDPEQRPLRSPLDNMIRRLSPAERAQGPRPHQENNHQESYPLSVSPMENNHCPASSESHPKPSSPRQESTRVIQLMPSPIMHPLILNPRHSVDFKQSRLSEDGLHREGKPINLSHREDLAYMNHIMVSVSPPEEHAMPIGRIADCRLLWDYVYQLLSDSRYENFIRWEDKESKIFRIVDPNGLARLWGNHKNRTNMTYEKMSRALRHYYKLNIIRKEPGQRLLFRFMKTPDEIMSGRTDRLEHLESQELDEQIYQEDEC

As to TGCAAT, the binding signal is 1.14 fold enrichment (6-mer frequency, TF over GST control) in the assay with ERF; 1.12 fold enrichment (6-mer frequency, TF over GST control) in the assay with ETV3L; 1.15 fold enrichment (6-mer frequency, TF over GST control) with ETS2; 1.15 fold enrichment (6-mer frequency, TF over GST control) in the assay with SPDEF; 1.2 fold enrichment (6-mer frequency, TF over GST control) in the assay with ETV7; 1.1 fold enrichment (6-mer frequency, TF over GST control) with ELF5. The binding signal was 1.15 fold enrichment (6-mer frequency, TF over GST control) with ETV3 and 1.17 fold enrichment (6-mer frequency, TF over GST control) with ETV6.

Take TACACA: the binding signal with ERF is 1.24 fold enrichment (6-mer frequency, TF over GST control); in the assay with ETV3L it was 1.15 fold enrichment (6-mer frequency, TF over GST control); with ETS2, 1.16 fold enrichment (6-mer frequency, TF over GST control); with SPDEF, 1.27 fold enrichment (6-mer frequency, TF over GST control); with ETV7, 1.19 fold enrichment (6-mer frequency, TF over GST control); with ELF5, 1.13 fold enrichment (6-mer frequency, TF over GST control). The binding signal with ETV3 was 1.13 fold enrichment (6-mer frequency, TF over GST control); with ETV6, 1.21 fold enrichment (6-mer frequency, TF over GST control).

As for AGATGA, the binding signal with ERF was 1.18 fold enrichment (6-mer frequency, TF over GST control); in the assay with ETV3L, 1.01 fold enrichment (6-mer frequency, TF over GST control); in the assay with ETS2, 1.05 fold enrichment (6-mer frequency, TF over GST control); with SPDEF, 1.14 fold enrichment (6-mer frequency, TF over GST control); with ETV7, 1.15 fold enrichment (6-mer frequency, TF over GST control); with ELF5, 1.05 fold enrichment (6-mer frequency, TF over GST control). Besides, the binding signal with ETV3 is 1.1 fold enrichment (6-mer frequency, TF over GST control); in the assay with ETV6 it was 1.13 fold enrichment (6-mer frequency, TF over GST control).

Turning to TAAACA, the binding signal was 1.31 fold enrichment (6-mer frequency, TF over GST control) in the assay with ERF; 1.25 fold enrichment (6-mer frequency, TF over GST control) with ETV3L; 1.27 fold enrichment (6-mer frequency, TF over GST control) with ETS2; 1.27 fold enrichment (6-mer frequency, TF over GST control) with SPDEF; 1.24 fold enrichment (6-mer frequency, TF over GST control) in the assay with ETV7; 1.22 fold enrichment (6-mer frequency, TF over GST control) with ELF5. Moreover, the binding signal with ETV3 was 1.25 fold enrichment (6-mer frequency, TF over GST control); in the assay with ETV6, 1.25 fold enrichment (6-mer frequency, TF over GST control).

In the case of GATGTC, the binding signal with ERF was 1.29 fold enrichment (6-mer frequency, TF over GST control); in the assay with ETV3L, 1.31 fold enrichment (6-mer frequency, TF over GST control); with ETS2, 1.33 fold enrichment (6-mer frequency, TF over GST control); in the assay with SPDEF, 1.53 fold enrichment (6-mer frequency, TF over GST control); with ETV7 it was 1.27 fold enrichment (6-mer frequency, TF over GST control); with ELF5 it was 1.42 fold enrichment (6-mer frequency, TF over GST control). Moreover, the binding signal was 1.32 fold enrichment (6-mer frequency, TF over GST control) in the assay with ETV3 and 1.21 fold enrichment (6-mer frequency, TF over GST control) with ETV6.

Consider CAATCA, for which the binding signal with ERF is 1.19 fold enrichment (6-mer frequency, TF over GST control); with ETV3L, 1.2 fold enrichment (6-mer frequency, TF over GST control); with ETS2 it was 1.13 fold enrichment (6-mer frequency, TF over GST control); with SPDEF, 1.07 fold enrichment (6-mer frequency, TF over GST control); with ETV7, 1.04 fold enrichment (6-mer frequency, TF over GST control); with ELF5, 1.1 fold enrichment (6-mer frequency, TF over GST control). The binding signal in the assay with ETV3 is 1.1 fold enrichment (6-mer frequency, TF over GST control); with ETV6, 1.16 fold enrichment (6-mer frequency, TF over GST control).

As for TTCGCA, the binding signal is 1.46 fold enrichment (6-mer frequency, TF over GST control) with ERF; 1.32 fold enrichment (6-mer frequency, TF over GST control) with ETV3L; 1.18 fold enrichment (6-mer frequency, TF over GST control) with ETS2; 1.31 fold enrichment (6-mer frequency, TF over GST control) with SPDEF; 1.26 fold enrichment (6-mer frequency, TF over GST control) with ETV7; 1.27 fold enrichment (6-mer frequency, TF over GST control) with ELF5. For the same sequence, the binding signal with ETV3 is 1.34 fold enrichment (6-mer frequency, TF over GST control); with ETV6, 1.22 fold enrichment (6-mer frequency, TF over GST control).
